Results filed as inconclusive are left out. Active and inactive are the calls of the source. Unless noted, the rule behind the calls is not given here.

Experiment [1] in a line: qHTS profiling of the MIPE4 collection as inhibitors of Plasmodium falciparum (3D7) proliferation (AID 743344).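 Note: scaled between DMSO vehicle wells and 0.29 µM artemisinin as full inhibition.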 As to conditions: P. falciparum 3D7 in erythrocytes, SYBR Green DNA fluorescence, 72 h; at 28.5 µM unless noted. A digest of the protocol:
(§1)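 Parasite DNA was quantified by SYBR Green I fluorescence (ex 485, em 535 nm) after overnight lysis in saponin/Triton buffer at room temperature. Cultures at 0.3% parasitemia and 2.5% hematocrit were first exposed to compound for 72 h at 37 C; signals were normalised to artemisinin (0.29 uM) and vehicle wells.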

Experiment [2] is described as follows: qHTS profiling of the MIPE4 collection as inhibitors of Plasmodium falciparum (DD2) proliferation (AID 743345). As to conditions: P. falciparum Dd2 in erythrocytes, SYBR Green DNA, 72 h; at 28.5 µM unless noted. Put shortly: as §1
A general note: qHTS replaces the single test concentration by a dilution series.

Experiment [3] in a line: qHTS profiling of the MIPE4 collection as inhibitors of Plasmodium falciparum (DD2) proliferation (Rep 2) (AID 743346). As to conditions: P. falciparum Dd2 in erythrocytes, SYBR Green DNA, 72 h; at 28.5 µM unless noted. A digest of the protocol:
as §1

Experiment [4] is described as follows: qHTS profiling of the MIPE4 collection as inhibitors of Plasmodium falciparum (HB3) proliferation (AID 743347).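 Note: plate controls were DMSO vehicle wells for no effect and artemisinin wells for full effect.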 As to conditions: P. falciparum HB3 in erythrocytes, SYBR Green DNA, 72 h; at 28.5 µM unless noted. Put shortly:
as §1

A short description of experiment [5]: High-throughput drug toxicity screening in the BPDCN cell line Gen2.2 (AID 1224824).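 Note: cells exposed to compounds for 48 h before reading.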 As to conditions: Gen2.2 BPDCN cells; at 45.8 µM (top of the series) unless noted. Put shortly:
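Gen2.2 cells (500/well) in phenol red-free RPMI with 10% FBS were exposed to compounds for 48 h at 37 °C, 5% CO2. Viability was read by CellTiter-Glo luminescence and normalized to DMSO (100%) and 9.2 uM bortezomib (0%).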

Experiment [6] can be described thus: High-throughput drug toxicity screening in the BPDCN cell line Cal-1 (AID 1224825). As to conditions: Cal-1 BPDCN cell viability, qHTS; at 45.8 µM (top of the series) unless noted. A digest of the protocol:
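CellTiter-Glo luminescence after 48 h compound exposure; percent activity scaled with DMSO as 100% and bortezomib (9.2 uM final) as 0%. Cal-1 cells seeded at 500/well in RPMI, 10% FBS, no phenol red.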

The nature of experiment [7]: qHTS assay for measurement of the activity of small molecule inhibitors on Zika virus induced Caspase-3 activity in human iPSC derived neural progenitor cells (hNPCs) (AID 1224857; active = well fitted curve in the direction sought with a large enough effect; an effect the other way counts as inactive or inconclusive; note: nearly all actives have a fitted effect of over 65% in size; note: potency is the fitted concentration of half-maximal effect). Put shortly: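 Caspase-3/7 induction by a 6-hour ZIKV infection was quantified with a luminescent Caspase-Glo 3/7 reagent incubated 30 minutes at room temperature. Compounds were preincubated with hNPCs for 1 hour; inhibition was calculated against uninfected and infected control wells.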

A short description of experiment [8]: qHTS assay for measurement of the activity of small molecule inhibitors on Zika virus induced Caspase-3 activity in human astrocytoma cells (AID 1224859; active = well fitted curve in the direction sought with a large enough effect; an effect the other way counts as inactive or inconclusive; note: potency is the fitted concentration of half-maximal effect). Put shortly: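 In SNB-19 cells plated at 250 cells/well and grown 16-20 h, compounds were applied 1 h before ZIKV (2 FFU/cell). Six hours later caspase-3/7 luminescence was recorded.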
A short description of experiment [9]: qHTS profiling for inhibitors of Plasmodium falciparum (HB3) proliferation (AID 743324; active = well fitted curve in the direction sought with a large enough effect; an effect the other way counts as inactive or inconclusive;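 note: 100% = DMSO vehicle wells and 0% = artemisinin-treated control wells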). As to conditions: Plasmodium falciparum HB3 blood-stage proliferation; at 28.7 µM (top of the series) unless noted. A digest of the protocol:
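SYBR Green fluorescence (485 ex/535 em) of lysed cultures, incubated overnight at room temperature in the dark, quantifies parasite DNA. Infected erythrocytes at 0.3% parasitemia and 2.5% hematocrit were exposed 72 h; values normalized to DMSO and 0.29 uM artemisinin controls.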

Experiment [10] in a line: qHTS Screen of the MIPE 4.0 Collection Against Ewings Sarcoma (RDES) (AID 1259252; active = well fitted curve in the direction sought with a large enough effect; an effect the other way counts as inactive or inconclusive; note: potency is the fitted concentration of half-maximal effect; nearly all actives have a fitted effect of over 35% in size). Put shortly:
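Viability screen: 48 h incubation at 37C, 95% humidity, 5% CO2 with serially titrated compound, followed by CellTiter-Glo readout.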

The molecule `Cc1nc(NC(=O)N2CCC[C@@H]2C(N)=O)sc1-c1csc(C(C)(C)C)n1` showed a parasite growth, % of DMSO control in [1] of 16.4%. Besides, the parasite growth remaining, % of DMSO control (lower = more inhibition) in experiment [2] was determined as 80.7%. Also, the parasite growth, % of control (lower = inhibition) in [3] was 28.5%. Further, in experiment [4], the growth, % of control is 14.5%. In addition, in [5], the cell viability, % of control (lower = more cytotoxic) was determined as 14.1%. Besides, the viability (% of control) in [6] was found to be 55.1%. In addition, the Potency entry in [7] and in experiment [8] was “inactive” throughout.

`CC(C)c1onc(-c2c(Cl)cccc2Cl)c1COc1ccc(C=Cc2cccc(C(=O)O)c2)c(Cl)c1`: in [1], the parasite growth, % of DMSO control worked out at 60.6%. Also, the parasite growth remaining, % of DMSO control (lower = more inhibition) in [2] was 94.1%. In addition, the parasite growth, % of control (lower = inhibition) in experiment [3] worked out at 53.3%. In [4], this molecule came in with a growth, % of control of 67.3%. The cell viability, % of control (lower = more cytotoxic) in [5] came out at 76.8%. The viability (% of control) in [6] came out at 107%. Besides, the Potency result in experiment [7] and in experiment [8] was “inactive” in each case.

For the molecule `CN(C)CC[C@H](CSc1ccccc1)Nc1ccc(S(=O)(=O)NC(=O)c2ccc(N3CCN(Cc4ccccc4-c4ccc(Cl)cc4)CC3)cc2)cc1[N+](=O)[O-]`, the remaining proliferation (% of control), lower = more inhibition in experiment [9] was found to be 41.4%. Besides, the parasite growth, % of DMSO control in experiment [1] was determined as 34%. For the same molecule, the parasite growth remaining, % of DMSO control (lower = more inhibition) in experiment [2] turned out to be 61.7%. In addition, the parasite growth, % of control (lower = inhibition) in experiment [3] amounted to 31.1%. Besides, the growth, % of control in [4] came to 4.32%. In addition, in experiment [5], the cell viability, % of control (lower = more cytotoxic) came out at 8.88%. Moreover, the viability (% of control) in experiment [6] turned out to be 4.81%. For the same molecule, the Potency result in experiment [7] and in experiment [8] was “inactive” in each case.

Consider `COc1ccc(CCC(=O)Nc2nc3ccc(Cl)cc3s2)cc1OC`, for which, in [4], the growth, % of control turned out to be 28.3%. Moreover, the cell viability, % of control (lower = more cytotoxic) in [5] was 135%. Moreover, the viability (% of control) in experiment [6] was determined as 98.2%. In addition, the Potency entry in experiment [7] and in experiment [8] was “inactive” each time. Further, the Potency in experiment [10] is 20.9 µM (active).

Molecule `Cc1nc(C(=O)NCC(=O)O)c(O)c2ccc(Oc3ccccc3)cc12` yielded a parasite growth, % of DMSO control in [1] of 86.9%. In addition, the parasite growth remaining, % of DMSO control (lower = more inhibition) in [2] is 95.5%. For the same molecule, the parasite growth, % of control (lower = inhibition) in experiment [3] came out at 67.9%. This molecule also yielded a growth, % of control in [4] of 69.9%. The cell viability, % of control (lower = more cytotoxic) in [5] stood at 54.1%. Further, the viability (% of control) in [6] is 115%. The Potency result in experiment [7] and in experiment [8] was “inactive” in each case.

For `O=C1NC(=O)C(=Cc2ccc(-c3ccc(F)cc3O)o2)S1`, the parasite growth, % of DMSO control in [1] was 34.3%. The parasite growth remaining, % of DMSO control (lower = more inhibition) in [2] was determined as 71.3%. The same molecule registered a parasite growth, % of control (lower = inhibition) in [3] of 61.3%. In experiment [4], this molecule came in with a growth, % of control of 34.2%. Moreover, in experiment [5], the cell viability, % of control (lower = more cytotoxic) came to 31.9%. Moreover, the viability (% of control) in experiment [6] was found to be 92.1%. Also, the Potency in [7] was 16.6 µM (active); in experiment [8], 14.8 µM (active).

Regarding `CCC=CC[C@H]1C(=O)CC[C@@H]1CC(=O)OC`, the remaining proliferation (% of control), lower = more inhibition in experiment [9] worked out at 113%. Further, the parasite growth, % of DMSO control in experiment [1] worked out at 62.5%. For the same molecule, the parasite growth remaining, % of DMSO control (lower = more inhibition) in [2] worked out at 109%. In [3], this molecule registered a parasite growth, % of control (lower = inhibition) of 86.4%. Also, the growth, % of control in [4] stood at 79.8%. Further, in experiment [5], the cell viability, % of control (lower = more cytotoxic) is 137%. Also, in experiment [6], the viability (% of control) was determined as 107%. Also, the Potency entry in [7] and in experiment [8] was “inactive” in each case.

On to `C[C@@H](O[C@H]1OCCN(Cc2n[nH]c(=O)[nH]2)[C@@H]1c1ccc(F)cc1)c1cc(C(F)(F)F)cc(C(F)(F)F)c1`, for which the remaining proliferation (% of control), lower = more inhibition in experiment [9] amounted to 9.06%. The parasite growth, % of DMSO control in [1] was determined as 26.5%. In experiment [2], the parasite growth remaining, % of DMSO control (lower = more inhibition) came out at 52.9%. In [3], this molecule showed a parasite growth, % of control (lower = inhibition) of 66.5%. The molecule further gave a growth, % of control in experiment [4] of 34.2%. For the same molecule, the cell viability, % of control (lower = more cytotoxic) in experiment [5] worked out at 39.1%. Besides, in experiment [6], the viability (% of control) worked out at 16.1%. In addition, in experiment [7], the Potency was 8.33 µM (active). Further, the Potency entry in experiment [8] was “inactive”.

Regarding `Oc1ccc(C=Cc2cc(O)cc(O)c2)cc1`, the parasite growth, % of DMSO control in experiment [1] came to 49.1%. The parasite growth remaining, % of DMSO control (lower = more inhibition) in experiment [2] is 96.9%. In experiment [3], the parasite growth, % of control (lower = inhibition) amounted to 40.6%. In [4], this molecule gave a growth, % of control of 13%. In addition, in experiment [5], the cell viability, % of control (lower = more cytotoxic) came to 240%. Also, the viability (% of control) in [6] came out at 39.4%. The Potency in experiment [7] is 11.8 µM (active); in [8], 6.62 µM (active).

In the case of `CN(C)N=Nc1nc[nH]c1C(N)=O`, the parasite growth remaining, % of DMSO control (lower = more inhibition) in [2] amounted to 94.4%. This molecule also showed a growth, % of control in [4] of 61.9%. The cell viability, % of control (lower = more cytotoxic) in experiment [5] was 123%. In [6], the viability (% of control) amounted to 121%. In addition, the Potency result in [7] and in experiment [8] was “inactive” each time. In addition, the Potency in experiment [10] is 18.7 µM (active).

In experiment [1], `CCCCC(C=O)NC(=O)C(CC(C)C)NC(=O)OCc1ccccc1` (configuration not stated) returned a parasite growth, % of DMSO control of 4.5%. Besides, the parasite growth remaining, % of DMSO control (lower = more inhibition) in [2] turned out to be 8.7%. Moreover, in experiment [4], the growth, % of control came to 4.08%. For the same molecule, the cell viability, % of control (lower = more cytotoxic) in experiment [5] stood at 52.9%. The viability (% of control) in [6] is 62.2%. Moreover, the Potency entry in experiment [7] and in [8] was “inactive” throughout.

(Values after PubChem BioAssay (NCATS).)
